Measurements taken from article PMC5540273 (PLoS ONE, 2017).
Several values for one entry are separate records, joined by “and”; a condition that tells them apart may be missing. Equal values may be shown once. Read-outs that look alike come from different tables or passages of the source.

Assays:
HIPK2 = conditions: concentration: 1 μM, replicates: in singlicate, n = 1
HIPK3 = conditions: concentration: 1 μM, replicates: in singlicate, n = 1
HIPK4 = conditions: concentration: 1 μM, replicates: in singlicate, n = 1
HPK1 = conditions: concentration: 1 μM, replicates: in singlicate, n = 1
HUNK = conditions: concentration: 1 μM, replicates: in singlicate, n = 1
ICK = conditions: concentration: 1 μM, replicates: in singlicate, n = 1
IGF1R = conditions: concentration: 1 μM, replicates: in singlicate; n = 1
IKK-alpha = test system: T1, IKK-alpha; conditions: concentration: 1 μM, replicates: in singlicate, n = 1
T1 construct: gene CHUK

IKK-beta = test system: T2, IKK-beta; conditions: concentration: 1 μM, replicates: in singlicate; n = 1
T2 construct: gene IKBKB

IKK-epsilon = test system: T3, IKK-epsilon; conditions: concentration: 1 μM, replicates: in singlicate, n = 1
T3 construct: gene IKBKE
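Note: KINOMEscan kinase panel screen.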

SMILES | %Inh (HIPK2) [%] | %Inh (HIPK3) [%] | %Inh (HIPK4) [%] | %Inh (HPK1) [%] | %Inh (HUNK) [%] | %Inh (ICK) [%] | %Inh (IGF1R) [%] | %Inh (IKK-alpha) [%] | %Inh (IKK-beta) [%] | %Inh (IKK-epsilon) [%] | %Inh (HIPK2; 1 µM) | %Inh (HIPK3; 1 µM) | %Inh (HIPK4; 1 µM) | %Inh (HPK1; 1 µM) | %Inh (HUNK; 1 µM) | %Inh (ICK; 1 µM) | %Inh (IKK-alpha; 1 µM) | %Inh (IKK-epsilon; 1 µM)
NC(=O)c1sc(-n2cnc3ccccc32)cc1OCc1ccccc1F [GSK1024306] | 44 | 0 | 24 | 51 | 0 | 0 | 0 | 0 | 2 | 0 |  |  |  |  |  |  |  | 
Cn1ccc2ncnc(Oc3ccc(NC(=O)Nc4cccnc4)c(Cl)c3)c21 | 4 | 0 | 6 | 11 | 24 | 0 | 16 | 13 | 10 | 0 |  |  |  |  |  |  |  | 
FC(F)(F)c1ccc(-c2cc(-c3c[nH]nc3-c3ccccn3)ccn2)cc1 [GW599550] | 0 | 21 | 0 | 26 | 0 | 0 | 28 | 0 | 0 | 47 |  |  |  |  |  |  |  | 
CC(C)N1CCC(n2cnc(-c3ccc(F)cc3)c2-c2ccnc(N)n2)CC1 [SB-223132] | 0 | 0 | 11 | 0 | 0 | 0 | 0 | 0 | 0 | 0 |  |  |  |  |  |  |  | 
C[C@H]1CC[C@@H](C(=O)Nc2ccccc2)CN1c1cc(-c2ccc3c(N)n[nH]c3c2)nc(N)n1 [GSK2283293] | 0 | 0 | 0 | 37 | 0 | 0 | 15 | 7 | 0 | 8 |  |  |  |  |  |  |  | 
Fc1cccc(COc2ccc(Nc3ncnc4nn5ccccc5c34)cc2Cl)c1 [GW689066] | 0 | 0 | 0 | 22 | 28 | 0 | 0 | 11 | 0 | 0 |  |  |  |  |  |  |  | 
Nc1nc(-c2ccc3c(N)n[nH]c3c2)cc(N2CCC[C@@H](C(=O)Nc3ccccc3)C2)n1.O=C(O)C(F)(F)F.O=C(O)C(F)(F)F [GSK2288359] | 0 | 6 | 1 | 32 | 0 | 12 | 100 | 0 | 0 | 29 |  |  |  |  |  |  |  | 
O=C(NCCCN1CCCC1=O)c1cnc(NCc2cc(Cl)ccc2Cl)nc1NC1CCNCC1 | 0 | 0 | 13 | 20 | 0 | 0 | 0 | 0 | 0 | 0 |  |  |  |  |  |  |  | 
COc1ccc(NC(=O)Nc2ccc(C)c(-c3ccc(C(=O)Nc4ccncc4)cc3)c2)cc1 [GSK1398475] | 0 | 4 | 0 | 47 | 7 | 0 | 0 | 0 | 0 | 0 |  |  |  |  |  |  |  | 
C[C@@H]1CCN(C(=O)CO)C[C@@H]1N(C)c1ncnc2[nH]ccc12 | 0 | 0 | 0 | 0 | 0 | 0 | 0 | 0 | 0 | 0 |  |  |  |  |  |  |  | 
Cc1ccc(O)cc1Nc1cc(C(F)(F)F)nc2ccc(-c3ccncc3)cc12 [GW630823] | 0 | 0 | 9 | 0 | 3 | 0 | 5 | 0 | 0 | 0 |  |  |  |  |  |  |  | 
Fc1ccc(-c2ncn(CCCNCc3ccccc3)c2-c2ccncc2)cc1 | 23 | 45 | 0 | 8 | 7 | 12 | 4 | 0 | 9 | 10 |  |  |  |  |  |  |  | 
Fc1cccc(COc2ccc(Nc3ncnc4cc[nH]c34)cc2Cl)c1 | 27 | 40 | 9 | 0 | 8 | 5 | 5 | 5 | 23 | 39 |  |  |  |  |  |  |  | 
COc1ccc(Nc2nccc(N3CCC(NC(=O)c4cccc(NC(C)=O)c4)C3)n2)cc1 (stereo not drawn) [GSK1379732] | 13 | 0 | 0 | 43 | 28 | 0 | 0 | 0 | 0 | 19 |  |  |  |  |  |  |  | 
COc1ccc(-c2nc3n(c2-c2ccncc2)CCC3)cc1 [SKF-104493] |  |  |  |  |  |  | 0 |  | 0 |  | 11% and 0% | 0% and 17% | 2% and 0% | 17% and 0% | 35% and 0% | 32% and 10% | 1% and 0% | 0% and 20%
Nc1n[nH]c2nnc(-c3ccccc3)cc12 [SB-517389] | 55 | 83 | 0 | 35 | 32 | 6 | 0 | 6 | 23 | 22 |  |  |  |  |  |  |  | 
Cl.c1ccc(Cn2ncc3cc(Nc4ncnc5ccccc45)ccc32)cc1 [GW273749] | 0 | 0 | 0 | 20 | 0 | 0 | 0 | 0 | 31 | 24 |  |  |  |  |  |  |  | 
CCc1nc(-c2cccc(C)c2)c(-c2ccnc(NC(=O)c3ccccc3)c2)s1 | 9 | 0 | 0 | 0 | 0 | 59 | 2 | 0 | 0 | 100 |  |  |  |  |  |  |  | 

SMILES | %Inh (HIPK2) [%] | %Inh (HIPK3) [%] | %Inh (HIPK4) [%] | %Inh (HPK1) [%] | %Inh (HUNK) [%] | %Inh (ICK) [%] | %Inh (IGF1R) [%] | %Inh (IKK-alpha) [%] | %Inh (IKK-beta) [%] | %Inh (IKK-epsilon) [%] | %Inh (HIPK2; 1 µM) | %Inh (HIPK3; 1 µM) | %Inh (HIPK4; 1 µM) | %Inh (HPK1; 1 µM) | %Inh (HUNK; 1 µM) | %Inh (ICK; 1 µM) | %Inh (IKK-alpha; 1 µM) | %Inh (IKK-epsilon; 1 µM)
CNc1nccc(-c2c(-c3ccc(F)cc3)ncn2CCCN2CCOCC2)n1 [SB-222516] | 0 | 0 | 0 | 0 | 39 | 37 | 2 | 0 | 0 | 0 |  |  |  |  |  |  |  | 
Clc1ccc(-c2cc(-c3c[nH]nc3-c3ccccn3)ccn2)cc1 [GW681251] | 0 | 19 | 0 | 24 | 6 | 0 | 4 | 0 | 28 | 3 |  |  |  |  |  |  |  | 
CS(=O)(=O)CCNCc1nc(-c2ccc3ncnc(Nc4ccc(OCc5cccc(F)c5)c(Cl)c4)c3c2)cs1.Cl [GW583340] | 0 | 0 | 0 | 33 | 0 | 0 | 0 | 3 | 6 | 7 |  |  |  |  |  |  |  | 
O=C(CCO)NCCn1ccc2ncnc(Nc3ccc(Oc4cccc(C(F)(F)F)c4)c(Cl)c3)c21 | 0 | 0 | 0 | 7 | 0 | 0 | 0 | 0 | 0 | 0 |  |  |  |  |  |  |  | 
CC(C)(C)c1ccc(-n2cnc3c(N)ncnc32)cc1 [SKF-97263] | 0 | 6 | 0 | 60 | 14 | 17 | 11 | 0 | 7 | 19 |  |  |  |  |  |  |  | 
Cc1ccc(NC(=O)c2cccc(C#N)c2)cc1-c1ccc(C(=O)Nc2ccncc2)cc1 [GSK1398463] | 0 | 8 | 0 | 40 | 0 | 35 | 14 | 32 | 36 | 15 |  |  |  |  |  |  |  | 
O=C(c1ccc(-c2cc(-c3c[nH]nc3-c3ccccn3)ccn2)cc1)N1CCCC1 [GW792479] | 0 | 0 | 24 | 20 | 9 | 0 | 0 | 0 | 0 | 0 |  |  |  |  |  |  |  | 
Nc1nccc2scc(-c3ccc4c(c3)CCN4C(=O)Cc3cc(F)ccc3F)c12 [GSK2587663] | 0 | 6 | 0 | 28 | 14 | 0 | 13 | 5 | 0 | 5 |  |  |  |  |  |  |  | 
OCCOCCn1ccc2ncnc(Nc3ccc(Oc4cccc(Cl)c4)c(Cl)c3)c21 | 0 | 0 | 0 | 0 | 7 | 0 | 0 | 0 | 0 | 0 |  |  |  |  |  |  |  | 
FC(F)(F)c1ccc(-c2nn3ncccc3c2-c2ccnc(Nc3cccc(C(F)(F)F)c3)n2)cc1 [GW828205] | 0 | 0 | 11 | 0 | 32 | 0 | 3 | 0 | 0 | 0 |  |  |  |  |  |  |  | 
Cc1cccc(-c2nc(Nc3ccc4[nH]nnc4c3)c3ccccc3n2)n1 [GW867587] | 0 | 0 | 0 | 0 | 37 | 0 | 0 | 0 | 0 | 0 |  |  |  |  |  |  |  | 
COc1cc2c(Nc3cccc(NC(=O)c4ccccc4)c3)ncnc2cc1OCCCN1CCOCC1 [GSK223810] | 0 | 0 | 7 | 55 | 0 | 0 | 0 | 0 | 0 | 19 |  |  |  |  |  |  |  | 
Cl.O=S(=O)(c1cccc(F)c1)c1ccc(Nc2ncnc3cc(Br)sc23)cc1Cl [GSK306886] | 0 | 23 | 0 | 29 | 57 | 0 | 0 | 0 | 41 | 0 |  |  |  |  |  |  |  | 
CSc1ccc(NC2=C(c3ccccc3Cl)C(=O)NC2=O)cc1 [SB-342411] | 0 | 31 | 0 | 0 | 0 | 40 | 6 | 0 | 0 | 44 |  |  |  |  |  |  |  | 
FC(F)(F)c1cc(Nc2nccc(-c3c(-c4ccc(Cl)cc4)nn4ncccc34)n2)ccc1Cl [GW829351] | 0 | 0 | 0 | 0 | 67 | 0 | 0 | 0 | 0 | 0 |  |  |  |  |  |  |  | 
Nc1nc(-c2ccc3c(N)n[nH]c3c2)cc(N2CCCCC2)n1 [GSK2228768] | 0 | 0 | 0 | 32 | 0 | 0 | 0 | 0 | 0 | 29 |  |  |  |  |  |  |  | 
O=c1cc(N2CCOCC2)nc2n(Cc3cccc(Cl)c3)ccn12 [GSK2296823] | 0 | 18 | 0 | 37 | 0 | 19 | 1 | 3 | 17 | 35 |  |  |  |  |  |  |  | 
CC(=O)Nc1n[nH]c2ncc(-c3ccccc3)cc12 [SB-548492] | 48 | 34 | 7 | 23 | 24 | 28 | 10 | 0 | 22 | 0 |  |  |  |  |  |  |  | 
